About 2,000 (36%) of roughly 5,500 compounds were called active. Not shown: some 18% with an inconclusive outcome. Rule as the data show it: active = normalized growth mostly below about 0.91 (no sharp cut-off); inconclusive = no clear call, values can overlap the other calls; inactive = mostly above about 0.92. This is one part of the list.
Assay: chemical genetic growth profiling, strain panel (AID 1159580);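 also: tested at 20 µM; growth read once vehicle control cultures reached saturation at 30 °C; 1 = growth at the plate median or of vehicle wells; lower values mean less growth of the strain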
Conditions: growth OD
[1] = S. cerevisiae deletion strains, locus YDL101C, strain DUN1, hits give low values
[2] = S. cerevisiae deletion strains, locus YHR030C, strain SLT2, hits give low values

Measured: normalized growth

COc1ccccc1N=C1SCC(=O)N1Cc1ccco1
inactive: S. cerevisiae deletion strains, locus YAL013W, strain DEP1, hits give low values 0.993 | S. cerevisiae deletion strains, locus YBR229C, strain ROT2, hits give low values 0.99 | [1] 0.983 | S. cerevisiae deletion strains, locus YDR150W, strain NUM1, hits give low values 0.9 | S. cerevisiae deletion strains, locus YEL061C, strain CIN8, hits give low values 0.989 | S. cerevisiae deletion strains, locus YGR078C, strain PAC10, hits give low values 0.981 | S. cerevisiae deletion strains, locus YGR229C, strain SMI1, hits give low values 1 | [2] 0.956 | S. cerevisiae deletion strains, locus YHR087W, strain rtc3, hits give low values 0.989 | S. cerevisiae deletion strains, locus YJR043C, strain POL32, hits give low values 0.977 | S. cerevisiae deletion strains, locus YJR075W, strain HOC1, hits give low values 0.978 | S. cerevisiae deletion strains, locus YKL190W, strain CNB1, hits give low values 0.997 | S. cerevisiae deletion strains, locus YLR039C, strain RIC1, hits give low values 0.989 | S. cerevisiae deletion strains, locus YLR058C, strain SHM2 (second series), hits give low values 0.99 | S. cerevisiae deletion strains, locus YLR085C, strain ARP6, hits give low values 0.968 | S. cerevisiae deletion strains, locus YLR262C, strain YPT6, hits give low values 0.998 | S. cerevisiae deletion strains, locus YML094W, strain GIM5, hits give low values 0.972 | S. cerevisiae deletion strains, locus YMR219W, strain ESC1, hits give low values 0.989 | S. cerevisiae deletion strains, locus YMR263W, strain SAP30, hits give low values 0.987 | S. cerevisiae deletion strains, locus YNL153C, strain GIM3, hits give low values 0.987 | S. cerevisiae deletion strains, locus YNL298W, strain CLA4 (second series), hits give low values 0.997 | S. cerevisiae deletion strains, locus YNL322C, strain KRE1, hits give low values 0.985 | S. cerevisiae deletion strains, locus YNR030W, strain Alg12, hits give low values 0.998 | S. cerevisiae deletion strains, locus YOL006C, strain TOP1, hits give low values 0.951 | S. cerevisiae deletion strains, locus YPL055C, strain LGE1, hits give low values 0.969 | S. cerevisiae deletion strains, locus YPL241C, strain CIN2, hits give low values 1.01 | S. cerevisiae deletion strains, locus YPR135W, strain CTF4, hits give low values 0.939 | S. cerevisiae strains, strain wild type, hits give low values 1

O=C1CSC(=Nc2cc(Cl)cc(Cl)c2)N1Cc1cccnc1
inactive: S. cerevisiae deletion strains, locus YAR019C, strain CDC15, hits give low values 0.997 | S. cerevisiae deletion strains, locus YBL105C, strain PKC1, hits give low values 0.989 | S. cerevisiae deletion strains, locus YBR135W, strain CKS1, hits give low values 0.995 | S. cerevisiae deletion strains, locus YBR136W, strain MEC1, hits give low values 0.986 | S. cerevisiae deletion strains, locus YBR160W, strain CDC28, hits give low values 0.992 | S. cerevisiae deletion strains, locus YDL017W, strain CDC7, hits give low values 0.991 | S. cerevisiae deletion strains, locus YDL028C, strain MPS1, hits give low values 0.994 | [1] 0.988 | S. cerevisiae deletion strains, locus YDL108W, strain KIN28, hits give low values 0.97 | S. cerevisiae deletion strains, locus YDL132W, strain cdc53, hits give low values 0.997 | S. cerevisiae deletion strains, locus YDL214C, strain PRR2, hits give low values 0.924 | S. cerevisiae deletion strains, locus YDR052C, strain DBF4, hits give low values 0.995 | S. cerevisiae deletion strains, locus YDR054C, strain cdc34, hits give low values 0.983 | S. cerevisiae deletion strains, locus YDR226W, strain ADK1, hits give low values 0.996 | S. cerevisiae deletion strains, locus YDR477W, strain SNF1, hits give low values 0.947 | S. cerevisiae deletion strains, locus YER123W, strain YCK3, hits give low values 0.887 | S. cerevisiae deletion strains, locus YER133W, strain GLC7, hits give low values 0.927 | S. cerevisiae deletion strains, locus YFL009W, strain cdc4, hits give low values 0.986 | S. cerevisiae deletion strains, locus YFL029C, strain CAK1, hits give low values 0.994 | S. cerevisiae deletion strains, locus YFR003C, strain YPI1, hits give low values 0.991 | S. cerevisiae deletion strains, locus YFR019W, strain FAB1, hits give low values 0.944 | S. cerevisiae deletion strains, locus YFR028C, strain CDC14, hits give low values 0.994 | S. cerevisiae deletion strains, locus YGR040W, strain KSS1, hits give low values 0.937 | S. cerevisiae deletion strains, locus YGR052W, strain FMP48, hits give low values 1.03 | S. cerevisiae deletion strains, locus YGR092W, strain DBF2, hits give low values 0.947 | [2] 1.14 | S. cerevisiae deletion strains, locus YHR079C, strain IRE1, hits give low values 1.05 | S. cerevisiae deletion strains, locus YHR082C, strain KSP1, hits give low values 1.01 | S. cerevisiae deletion strains, locus YHR205W, strain SCH9, hits give low values 0.958 | S. cerevisiae deletion strains, locus YIL147C, strain SLN1, hits give low values 0.986 | S. cerevisiae deletion strains, locus YJL095W, strain BCK1, hits give low values 1.03 | S. cerevisiae deletion strains, locus YJL128C, strain PBS2, hits give low values 0.974 | S. cerevisiae deletion strains, locus YJL157C, strain FAR1, hits give low values 0.931 | S. cerevisiae deletion strains, locus YJR016C, strain ILV3, hits give low values 0.996 | S. cerevisiae deletion strains, locus YJR066W, strain TOR1 (second series), hits give low values 0.912 | S. cerevisiae deletion strains, locus YJR066W, strain TOR1, hits give low values 1.02 | S. cerevisiae deletion strains, locus YKL048C, strain ELM1, hits give low values 0.974 | S. cerevisiae deletion strains, locus YKL067W, strain YNK1, hits give low values 0.948 | S. cerevisiae deletion strains, locus YKL101W, strain HSL1, hits give low values 0.958 | S. cerevisiae deletion strains, locus YKL193C, strain SDS22, hits give low values 0.999 | S. cerevisiae deletion strains, locus YKL203C, strain TOR2, hits give low values 1.02 | S. cerevisiae deletion strains, locus YLR113W, strain HOG1, hits give low values 0.968 | S. cerevisiae deletion strains, locus YLR133W, strain CKI1, hits give low values 0.955 | S. cerevisiae deletion strains, locus YLR403W, strain SFP1, hits give low values 0.957 | S. cerevisiae deletion strains, locus YML070W, strain DAK1, hits give low values 0.918 | S. cerevisiae deletion strains, locus YMR001C, strain CDC5, hits give low values 0.996 | S. cerevisiae deletion strains, locus YMR205C, strain PFK2 (second series), hits give low values 0.938 | S. cerevisiae deletion strains, locus YMR277W, strain FCP1, hits give low values 0.996 | S. cerevisiae deletion strains, locus YNL006W, strain LST8, hits give low values 0.994 | S. cerevisiae deletion strains, locus YNL020C, strain ARK1, hits give low values 0.945 | S. cerevisiae deletion strains, locus YNL161W, strain CBK1, hits give low values 0.996 | S. cerevisiae deletion strains, locus YNL183C, strain NPR1, hits give low values 1.03 | S. cerevisiae deletion strains, locus YNL207W, strain RIO2, hits give low values 0.993 | S. cerevisiae deletion strains, locus YNL222W, strain SSU72, hits give low values 1 | S. cerevisiae deletion strains, locus YNL307C, strain MCK1 (second series), hits give low values 0.952 | S. cerevisiae deletion strains, locus YOL078W, strain AVO1, hits give low values 0.998 | S. cerevisiae deletion strains, locus YOL136C, strain PFK27, hits give low values 0.927 | S. cerevisiae deletion strains, locus YOR061W, strain CKA2, hits give low values 0.927 | S. cerevisiae deletion strains, locus YOR119C, strain RIO1, hits give low values 0.981 | S. cerevisiae deletion strains, locus YOR231W, strain MKK1, hits give low values 1.02 | S. cerevisiae deletion strains, locus YOR329C, strain SCD5, hits give low values 0.994 | S. cerevisiae deletion strains, locus YPL031C, strain PHO85, hits give low values 0.949 | S. cerevisiae deletion strains, locus YPL153C, strain RAD53, hits give low values 0.923 | S. cerevisiae deletion strains, locus YPL204W, strain HRR25, hits give low values 0.944 | S. cerevisiae deletion strains, locus YPL209C, strain IPL1, hits give low values 0.991 | S. cerevisiae deletion strains, locus YPL256C, strain CLN2, hits give low values 1.04 | S. cerevisiae deletion strains, locus YPR025C, strain CCL1, hits give low values 0.992 | S. cerevisiae deletion strains, locus YPR106W, strain ISR1, hits give low values 0.998 | S. cerevisiae deletion strains, locus YPR111W, strain DBF20, hits give low values 0.99 | S. cerevisiae deletion strains, strain NNK1, hits give low values 0.991 | S. cerevisiae deletion strains, strain TSCII, hits give low values 0.997
